Measured values as given in the antibiotic and cytotoxicity screens of Wong et al. (2023).
The whole screen tested about 39,000 compounds, of which about 500 (1.3%) were called active. This excerpt belongs to a sample that is enriched for actives.

What follows are molecules tested on S. aureus RN4220 (assay: growth inhibition call (relative growth <= 0.2)). Conditions: 50 µM.
`CC(C)NC(=O)Nc1ccc2c(c1)C(=O)N([C@H](C)CO)C[C@H](C)[C@@H](CN(C)C(=O)Nc1ccc(F)cc1)OCCCC[C@@H](C)O2` was tested, and the growth inhibition call was “inactive”.
For `Cc1noc(C)c1CO`, the growth inhibition call was “inactive”.
In the case of `N=C(N)c1ccc(C(N)=O)cc1`, the growth inhibition call is reported as “inactive”.
For `C[C@@H]1CCCCO[C@@H](CN(C)Cc2ccncc2)[C@H](C)CN([C@H](C)CO)C(=O)c2cc(NC(=O)NC3CCCCC3)ccc2O1`, the growth inhibition call was “inactive”.
In the case of `CC(C)Oc1cccc(CC(=O)N2CCC[C@](CC[N+]34CCC(c5ccccc5)(CC3)CC4)(c3ccc(Cl)c(Cl)c3)C2)c1`, the growth inhibition call is reported as “active”.
In the case of `CCCCc1oc2ccc(NS(C)(=O)=O)cc2c1C(=O)c1ccc(OCCCN(CCCC)CCCC)cc1`, the growth inhibition call is reported as “active”.
For `CC(C)N1C[C@H](C)[C@@H](CN(C)Cc2ccc(Oc3ccccc3)cc2)Oc2c(NC(=O)C3CCN(C)CC3)cccc2C1=O`, the growth inhibition call was “inactive”.
In the case of `COCC1=C(C(=O)OC(C)OC(=O)OC(C)C)N2C(=O)C(NC(=O)C(=NOC)c3csc(N)n3)C2SC1` (stereo not drawn), the growth inhibition call is reported as “inactive”.
With `C[C@H](CO)N1C[C@H](C)[C@@H](CN(C)S(=O)(=O)c2cn(C)cn2)Oc2ccc(NC(=O)C3CC3)cc2C1=O` the growth inhibition call was “inactive”.
`NNC(=O)COc1ccccc1` was tested, and the growth inhibition call was “inactive”.
With `C[C@@H]1CN([C@H](C)CO)C(=O)c2cccc(NC(=O)Nc3ccc(C(F)(F)F)cc3)c2O[C@H]1CN(C)CC1CCCCC1` the growth inhibition call was “inactive”.
In the case of `CC(C)NC(=O)N(C)C[C@H]1Oc2ccc(NC(=O)NC3CCCCC3)cc2CC(=O)N([C@H](C)CO)C[C@H]1C`, the growth inhibition call is reported as “inactive”.
With `C[C@@H]1CN([C@H](C)CO)C(=O)Cc2cc(NC(=O)C3CCCCC3)ccc2O[C@@H]1CN(C)Cc1ccc(C(F)(F)F)cc1` the growth inhibition call was “inactive”.
In the case of `COc1ccc(NC(=O)Nc2ccc3c(c2)C(=O)N([C@@H](C)CO)C[C@@H](C)[C@@H](CN(C)Cc2ccc(Oc4ccccc4)cc2)O3)cc1`, the growth inhibition call is reported as “inactive”.
For `C[C@@H]1CN([C@@H](C)CO)C(=O)c2cccc(NC(=O)c3ccc(-c4nccs4)cc3)c2O[C@@H]1CN(C)Cc1ccc(Cl)c(Cl)c1`, the growth inhibition call was “inactive”.
In the case of `C[C@@H]1CN([C@H](C)CO)C(=O)c2ccccc2-c2ccccc2CO[C@@H]1CN(C)Cc1ccc(C(F)(F)F)cc1`, the growth inhibition call is reported as “inactive”.
For `COc1ccc(CN2C[C@H](C)[C@@H](OC)CN(C)C(=O)c3ccc(NC(=O)c4nc5ccccc5s4)cc3OC[C@H]2C)cc1`, the growth inhibition call was “inactive”.
For `COc1ccc(S(=O)(=O)Nc2ccc3c(c2)C(=O)N([C@@H](C)CO)C[C@H](C)[C@H](CN(C)C(=O)Nc2ccccc2)OCCCC[C@H](C)O3)cc1`, the growth inhibition call was “inactive”.
With `CO[C@H](CN(C)C(=O)Nc1ccc(C(F)(F)F)cc1)[C@H](C)CN(Cc1ccccc1Cl)[C@H](C)CO` the growth inhibition call was “inactive”.
With `CO[C@H]1CN(C)C(=O)c2ccc(NS(C)(=O)=O)cc2OC[C@H](C)N(C(=O)c2ccc3c(c2)OCO3)C[C@@H]1C` the growth inhibition call was “inactive”.
`COc1ccccc1CNC(=O)C[C@H]1CC[C@H]2[C@@H](COC[C@@H](O)CN2C(=O)Nc2ccc(Cl)cc2)O1` was tested, and the growth inhibition call was “inactive”.
In the case of `C[C@H](CO)N1C[C@H](C)[C@H](CN(C)S(C)(=O)=O)Oc2ncc(C#CCN(C)C)cc2C1=O`, the growth inhibition call is reported as “inactive”.
With `Cc1ccc(CN)cc1Cl` the growth inhibition call was “inactive”.
`COc1ccc(-c2ccc3cc(C(=O)O)ccc3c2)cc1C12CC3CC(CC(C3)C1)C2` was tested, and the growth inhibition call was “inactive”.
With `NNC(=O)c1nc(-c2ccccc2)no1` the growth inhibition call was “inactive”.
With `CO[C@@H](CN(C)S(=O)(=O)c1cn(C)cn1)[C@H](C)CN(C(=O)Nc1ccc(C(F)(F)F)cc1)[C@@H](C)CO` the growth inhibition call was “active”.
`CC(=O)N[C@@H](CCCNC(=N)N)C(=O)N[C@H]1CSSC[C@@H](C(N)=O)NC(=O)[C@H](Cc2c[nH]c3ccccc23)NC(=O)[C@H](CCCNC(=N)N)NC(=O)[C@@H](Cc2ccccc2)NC(=O)[C@H](Cc2cnc[nH]2)NC(=O)[C@@H](C)NC1=O` was tested, and the growth inhibition call was “inactive”.
In the case of `C[C@H](CO)N1C[C@H](C)[C@H](CN(C)C(=O)CCC(F)(F)F)OCCCC[C@H](C)Oc2ccc(NC(=O)C3CCCCC3)cc2C1=O`, the growth inhibition call is reported as “inactive”.
`CC1(C)SC2C(NC(=O)C(N)c3ccccc3)C(=O)N2C1C(=O)[O-].[Na+]` (stereo not drawn) was tested, and the growth inhibition call was “inactive”.
`C[C@H]1CN([C@@H](C)CO)C(=O)c2cc(C#Cc3ccccc3F)cnc2O[C@@H]1CN(C)C(=O)C1CCOCC1` was tested, and the growth inhibition call was “inactive”.
In the case of `C[C@H]1CN([C@@H](C)CO)C(=O)CCCn2nncc2CO[C@@H]1CN(C)S(=O)(=O)c1ccc2c(c1)OCCCO2`, the growth inhibition call is reported as “inactive”.
In the case of `O=C(NC(CO)C(O)c1ccc([N+](=O)[O-])cc1)C(Cl)Cl` (stereo not drawn), the growth inhibition call is reported as “active”.
With `COc1ccc(NC(=O)N2CCCCN3[C@H](COCCN(C)C)[C@H](c4ccc(C#Cc5ccccc5)cc4)[C@@H]3C2)cc1` the growth inhibition call was “active”.
For `c1ccc2c(-c3ccncc3)c[nH]c2c1`, the growth inhibition call was “inactive”.
In the case of `CN(C)C1CCN(C(=O)c2cnc(-c3noc4cc(-c5ccccc5C(F)(F)F)ccc34)s2)CC1`, the growth inhibition call is reported as “active”.
For `Cc1ccc(CNS(=O)(=O)N(C)C)cc1`, the growth inhibition call was “inactive”.
`Cc1ccc(-c2noc([C@H](C)c3ccc(CC(C)C)cc3)n2)cc1` was tested, and the growth inhibition call was “inactive”.
With `NCCn1cccn1` the growth inhibition call was “inactive”.
In the case of `C[C@H](CO)N1C[C@H](C)[C@H](CN(C)Cc2ccc(C(=O)Nc3ccccc3N)cc2)Oc2ccc(NC(=O)Cn3cnnn3)cc2C1=O`, the growth inhibition call is reported as “inactive”.
`CCOc1nc2cccc(C(=O)O)c2n1Cc1ccc(-c2ccccc2-c2nnn[nH]2)cc1` was tested, and the growth inhibition call was “inactive”.
`Cc1ccc(S(=O)(=O)N(C)C[C@H]2Oc3c(NS(=O)(=O)c4cn(C)cn4)cccc3C(=O)N([C@@H](C)CO)C[C@H]2C)cc1` was tested, and the growth inhibition call was “inactive”.
In the case of `Cc1cc(C(=O)Nc2cccc3c2O[C@H](CN(C)Cc2ccc4c(c2)OCO4)[C@H](C)CN([C@@H](C)CO)C3=O)n(C)n1`, the growth inhibition call is reported as “inactive”.
`C[C@@H]1CN([C@@H](C)CO)C(=O)c2cccc(NC(=O)C3CC3)c2O[C@H]1CN(C)Cc1ccc(C(=O)O)cc1` was tested, and the growth inhibition call was “inactive”.
With `C[C@H](O)C#Cc1cnc2c(c1)C(=O)N([C@@H](C)CO)C[C@H](C)[C@@H](CN(C)Cc1cncnc1)O2` the growth inhibition call was “inactive”.
`Cl.Cl.N=C(NCCCCCCNC(=N)NC(=N)Nc1ccc(Cl)cc1)NC(=N)Nc1ccc(Cl)cc1` was tested, and the growth inhibition call was “active”.
In the case of `Cc1ccc(S(=O)(=O)Nc2cccc3c2O[C@@H](CN(C)S(=O)(=O)c2cn(C)cn2)[C@H](C)CN([C@H](C)CO)C3=O)cc1`, the growth inhibition call is reported as “inactive”.
`C[C@H](O)C#Cc1cnc2c(c1)C(=O)N([C@H](C)CO)C[C@@H](C)[C@@H](CN(C)Cc1cncnc1)O2` was tested, and the growth inhibition call was “inactive”.
In the case of `O=P(O)(O)C(Sc1ccc(Cl)cc1)P(=O)(O)O`, the growth inhibition call is reported as “inactive”.
With `CO[C@H]1CN(C)C(=O)c2cc(NS(=O)(=O)CC(F)(F)F)ccc2OC[C@@H](C)N(C(=O)NC(C)C)C[C@H]1C` the growth inhibition call was “inactive”.
In the case of `NNCCc1ccccc1`, the growth inhibition call is reported as “active”.
With `CC1OC(OC2C(Oc3cc(O)c4c(c3)OC(c3ccc(O)cc3)CC4=O)OC(CO)C(O)C2O)C(O)C(O)C1O` (stereo not drawn) the growth inhibition call was “inactive”.
`C[C@@H]1CN([C@@H](C)CO)C(=O)c2cc(NC(=O)Cn3cnnn3)ccc2O[C@H]1CN(C)CC1CCCCC1` was tested, and the growth inhibition call was “inactive”.
`CC[C@H]1OC(=O)[C@H](C)[C@@H](O[C@H]2C[C@@](C)(OC)[C@@H](O)[C@H](C)O2)[C@@H](C)[C@@H](O[C@H]2O[C@H](C)C[C@H](N(C)C)[C@H]2O)[C@](C)(O)C[C@@H](C)C(=O)[C@H](C)[C@@H](O)[C@]1(C)O` was tested, and the growth inhibition call was “active”.
For `CCC[C@@H]1C[C@@H](C(=O)N[C@@H]([C@H]2O[C@H](SC)[C@H](OP(=O)(O)O)[C@@H](O)[C@H]2O)[C@H](C)Cl)N(C)C1`, the growth inhibition call was “inactive”.
In the case of `COc1ccc(S(=O)(=O)N(C)C[C@@H]2Oc3ccc(NC(=O)Cc4ccccc4)cc3CC(=O)N([C@@H](C)CO)C[C@@H]2C)cc1`, the growth inhibition call is reported as “inactive”.
For `C[C@@H]1CN([C@@H](C)CO)C(=O)c2c(c3ccccc3n2C)-c2ccccc2CO[C@H]1CN(C)Cc1ccc(F)cc1`, the growth inhibition call was “inactive”.
`C[C@H](CO)N1C[C@H](C)[C@H](CN(C)C(=O)Nc2ccc(C(F)(F)F)cc2)Oc2ccc(NC(=O)Cn3cnnn3)cc2CC1=O` was tested, and the growth inhibition call was “inactive”.
`CC(C)(C)C(=O)C[n+]1ccc(C(N)=O)cc1` was tested, and the growth inhibition call was “inactive”.
With `C[C@H]1OC(=O)c2c(O)ccc(O)c2[C@H]1O` the growth inhibition call was “inactive”.
In the case of `COc1cccc(-c2ccc3c(c2)O[C@H](CN(C)C(=O)C2CC2)[C@@H](C)CN([C@@H](C)CO)S3(=O)=O)c1`, the growth inhibition call is reported as “inactive”.
In the case of `C[C@@H]1CCCCO[C@@H](CN(C)C(=O)Nc2ccc3c(c2)OCO3)[C@H](C)CN([C@@H](C)CO)C(=O)c2cc(NC(=O)Nc3ccccc3)ccc2O1`, the growth inhibition call is reported as “inactive”.
`C[C@H]1CNC(=CC(=O)c2ccccc2)C(=O)N1` was tested, and the growth inhibition call was “inactive”.
With `C[C@H]1CN([C@@H](C)CO)S(=O)(=O)c2ccc(C#Cc3ccccc3)cc2O[C@@H]1CN(C)C(=O)CN(C)C` the growth inhibition call was “inactive”.
`O=C(C[C@@H]1CC[C@H]2NC[C@@H](O)COC[C@@H]2O1)NCCN1CCCC1` was tested, and the growth inhibition call was “inactive”.
For `Cc1cc(=O)c(C(=O)N[C@@H](C(=O)N[C@@H]2C(=O)N3C(C(=O)O)=C(CSc4nnnn4C)CS[C@H]23)c2ccc(O)cc2)c[nH]1`, the growth inhibition call was “active”.
`O=C(N[C@@H](c1ccccc1)c1ccc2ccccc2n1)C1CCN(Cc2ccc(Oc3ccccc3)cc2)CC1` was tested, and the growth inhibition call was “inactive”.
`CCCCC[C@@H](O)C[C@@H](O)CC(=O)O[C@@H](CCCCC)C[C@@H](O)CC(=O)OC[C@@H](O)[C@@H](O)[C@@H](O)[C@@H](O)CO` was tested, and the growth inhibition call was “inactive”.
With `Cc1cccc(N2C[C@@H](CN)OC2=O)c1` the growth inhibition call was “inactive”.
For `O=C1CN(N=Cc2ccc([N+](=O)[O-])o2)C(=O)N1`, the growth inhibition call was “active”.
With `C[C@@H]1CCCCO[C@H](CN(C)C(=O)Nc2ccc3c(c2)OCO3)[C@@H](C)CN([C@H](C)CO)C(=O)c2cc(NC(=O)Nc3ccccc3)ccc2O1` the growth inhibition call was “inactive”.
In the case of `COc1ccc(NC(=O)Nc2ccc3c(c2)C(=O)N([C@H](C)CO)C[C@@H](C)[C@@H](CN(C)Cc2ccc(C(=O)Nc4ccccc4N)cc2)O3)cc1`, the growth inhibition call is reported as “inactive”.
`Oc1cc(C2CCCCC2)cc(C2CCCCC2)c1` was tested, and the growth inhibition call was “active”.
With `Cc1c(N)nc([C@H](CC(N)=O)NC[C@H](N)C(N)=O)nc1C(=O)N[C@H](C(=O)N[C@H](C)[C@@H](O)[C@H](C)C(=O)N[C@H](C(=O)NCCc1nc(-c2nc(C(=O)NCCCNCCCCN)cs2)cs1)[C@@H](C)O)[C@@H](O[C@@H]1O[C@@H](CO)[C@@H](O)[C@H](O)[C@@H]1O[C@@H]1O[C@H](CO)[C@@H](O)[C@H](OC(N)=O)[C@@H]1O)c1c[nH]cn1` the growth inhibition call was “active”.
